Assay results published in PubChem BioAssay AID1159580 (chemical genetic matrix, 2015).
Out of some 5,500 compounds screened, about 2,000 (36%) were called active. Roughly 18% stayed inconclusive and do not appear here. Cut-off read from the data, not from the text of the source: active = normalized growth mostly below about 0.91 (no sharp cut-off); inconclusive = no clear call, values can overlap the other calls; inactive = mostly above about 0.92. The list shows a part of the results.

Experiment: chemical genetic growth profiling, strain panel (AID 1159580);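 note: tested at 20 µM; growth read once vehicle control cultures reached saturation at 30 °C; 1 = growth at the plate median or of vehicle wells; lower values mean less growth of the strain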
Details: growth OD

Measured: normalized growth

Cc1ccccc1OCC(O)CO (stereo not given)
inactive: S. cerevisiae deletion strains, locus YJR066W, strain TOR1, hits give low values 0.913 | S. cerevisiae deletion strains, locus YJR075W, strain HOC1, hits give low values 1.04 | S. cerevisiae deletion strains, locus YKL009W, strain mrt4, hits give low values 0.987 | S. cerevisiae deletion strains, locus YKL068W, hits give low values 0.996 | S. cerevisiae deletion strains, locus YKL085W, strain MDH1 (second series), hits give low values 1.04 | S. cerevisiae deletion strains, locus YKL085W, strain MDH1, hits give low values 1.04 | S. cerevisiae deletion strains, locus YKL160W, strain elf1, hits give low values 0.986 | S. cerevisiae deletion strains, locus YKL190W, strain CNB1, hits give low values 1.01 | S. cerevisiae deletion strains, locus YKR001C, strain vps1, hits give low values 0.991 | S. cerevisiae deletion strains, locus YKR026C, strain gcn3, hits give low values 0.928 | S. cerevisiae deletion strains, locus YKR091W, strain srl3, hits give low values 0.984 | S. cerevisiae deletion strains, locus YLL001W, strain dnm1, hits give low values 0.985 | S. cerevisiae deletion strains, locus YLL026W, hits give low values 0.983 | S. cerevisiae deletion strains, locus YLL041C, strain sdh2, hits give low values 0.985 | S. cerevisiae deletion strains, locus YLR027C, strain aat2, hits give low values 0.957 | S. cerevisiae deletion strains, locus YLR039C, strain RIC1, hits give low values 1.02 | S. cerevisiae deletion strains, locus YLR058C, strain SHM2, hits give low values 1.02 | S. cerevisiae deletion strains, locus YLR102C, strain apc9, hits give low values 0.991 | S. cerevisiae deletion strains, locus YLR113W, strain HOG1, hits give low values 0.971 | S. cerevisiae deletion strains, locus YLR221C, strain rsa3, hits give low values 0.982 | S. cerevisiae deletion strains, locus YLR258W, strain gsy2, hits give low values 0.98 | S. cerevisiae deletion strains, locus YLR262C, strain YPT6 (second series), hits give low values 0.973 | S. cerevisiae deletion strains, locus YLR262C, strain YPT6, hits give low values 1.02 | S. cerevisiae deletion strains, locus YLR268W, strain sec22, hits give low values 0.996 | S. cerevisiae deletion strains, locus YLR320W, strain mms22, hits give low values 0.964 | S. cerevisiae deletion strains, locus YLR330W, strain CHS5, hits give low values 1.01 | S. cerevisiae deletion strains, locus YLR342W, strain FKS1 (second series), hits give low values 1.04 | S. cerevisiae deletion strains, locus YLR342W, strain FKS1, hits give low values 0.966 | S. cerevisiae deletion strains, locus YLR357W, strain rsc2, hits give low values 0.982 | S. cerevisiae deletion strains, locus YLR370C, strain arc18, hits give low values 0.979 | S. cerevisiae deletion strains, locus YLR371W, strain rom2, hits give low values 0.992 | S. cerevisiae deletion strains, locus YLR384C, strain iki3, hits give low values 0.992 | S. cerevisiae deletion strains, locus YLR418C, strain cdc73, hits give low values 1.01 | S. cerevisiae deletion strains, locus YML016C, strain PPZ1, hits give low values 1.02 | S. cerevisiae deletion strains, locus YML032C, strain rad52, hits give low values 0.992 | S. cerevisiae deletion strains, locus YML120C, strain ndi1, hits give low values 0.965 | S. cerevisiae deletion strains, locus YML124C, strain tub3, hits give low values 0.993 | S. cerevisiae deletion strains, locus YMR058W, strain fet3, hits give low values 0.98 | S. cerevisiae deletion strains, locus YMR078C, strain ctf18, hits give low values 0.995 | S. cerevisiae deletion strains, locus YMR125W, strain sto1, hits give low values 0.953 | S. cerevisiae deletion strains, locus YMR129W, hits give low values 0.99 | S. cerevisiae deletion strains, locus YMR205C, strain PFK2, hits give low values 0.975 | S. cerevisiae deletion strains, locus YMR223W, strain ubp8, hits give low values 0.991 | S. cerevisiae deletion strains, locus YMR231W, strain pep5, hits give low values 0.988 | S. cerevisiae deletion strains, locus YMR263W, strain SAP30, hits give low values 1.03 | S. cerevisiae deletion strains, locus YMR307W, strain GAS1, hits give low values 1.09 | S. cerevisiae deletion strains, locus YNL067W, strain RPL9B, hits give low values 1.03 | S. cerevisiae deletion strains, locus YNL071W, strain lat1, hits give low values 0.977 | S. cerevisiae deletion strains, locus YNL183C, strain NPR1, hits give low values 0.919 | S. cerevisiae deletion strains, locus YNL209W, strain ssb2, hits give low values 0.984 | S. cerevisiae deletion strains, locus YNL233W, strain BNI4, hits give low values 1.04 | S. cerevisiae deletion strains, locus YNL248C, strain rpa49, hits give low values 0.977 | S. cerevisiae deletion strains, locus YNL250W, strain rad50, hits give low values 0.995 | S. cerevisiae deletion strains, locus YNL271C, strain bni1, hits give low values 0.989 | S. cerevisiae deletion strains, locus YNL298W, strain CLA4, hits give low values 0.993 | S. cerevisiae deletion strains, locus YNL307C, strain MCK1, hits give low values 0.994 | S. cerevisiae deletion strains, locus YNL322C, strain KRE1 (second series), hits give low values 0.979 | S. cerevisiae deletion strains, locus YNL322C, strain KRE1, hits give low values 1.01 | S. cerevisiae deletion strains, locus YNR049C, strain mso1, hits give low values 0.955 | S. cerevisiae deletion strains, locus YNR052C, strain pop2, hits give low values 0.991 | S. cerevisiae deletion strains, locus YOL006C, strain TOP1, hits give low values 1.11 | S. cerevisiae deletion strains, locus YOL012C, strain htz1 0.987 | S. cerevisiae deletion strains, locus YOL147C, strain pex11, hits give low values 0.992 | S. cerevisiae deletion strains, locus YOR001W, strain rrp6, hits give low values 0.963 | S. cerevisiae deletion strains, locus YOR061W, strain CKA2, hits give low values 1.02 | S. cerevisiae deletion strains, locus YOR069W, strain VPS5, hits give low values 1.01 | S. cerevisiae deletion strains, locus YOR070C, strain gyp1, hits give low values 0.969 | S. cerevisiae deletion strains, locus YOR080W, strain dia2, hits give low values 0.968 | S. cerevisiae deletion strains, locus YOR083W, strain WHI5, hits give low values 0.967 | S. cerevisiae deletion strains, locus YOR106W, strain vam3, hits give low values 0.96 | S. cerevisiae deletion strains, locus YOR136W, strain idh2, hits give low values 0.998 | S. cerevisiae deletion strains, locus YOR144C, strain elg1, hits give low values 0.99 | S. cerevisiae deletion strains, locus YOR184W, strain ser1, hits give low values 1.01 | S. cerevisiae deletion strains, locus YOR231W, strain MKK1, hits give low values 0.974 | S. cerevisiae deletion strains, locus YOR265W, strain rbl2, hits give low values 0.968 | S. cerevisiae deletion strains, locus YOR270C, strain vph1, hits give low values 0.911 | S. cerevisiae deletion strains, locus YOR290C, strain snf2, hits give low values 0.969 | S. cerevisiae deletion strains, locus YOR316C, strain cot1, hits give low values 0.992 | S. cerevisiae deletion strains, locus YPL051W, strain arl3, hits give low values 0.981 | S. cerevisiae deletion strains, locus YPL055C, strain LGE1, hits give low values 1.07 | S. cerevisiae deletion strains, locus YPL078C, strain atp4, hits give low values 0.971 | S. cerevisiae deletion strains, locus YPL106C, strain sse1, hits give low values 0.958 | S. cerevisiae deletion strains, locus YPL240C, strain hsp82, hits give low values 0.992 | S. cerevisiae deletion strains, locus YPL256C, strain CLN2, hits give low values 0.974 | S. cerevisiae deletion strains, locus YPR119W, strain clb2, hits give low values 0.997 | S. cerevisiae deletion strains, locus YPR141C, strain kar3, hits give low values 0.989 | S. cerevisiae deletion strains, locus YPR163C, strain tif3, hits give low values 0.991 | S. cerevisiae deletion strains, locus YPR167C, strain met16, hits give low values 0.998 | S. cerevisiae deletion strains, strain wtn01, hits give low values 1 | S. cerevisiae strains, strain wild type, hits give low values 1.02
